This passage reports outcome, max response and Potency results from PubChem BioAssay (NCATS).

One assay relates to HEK293. Description: Cytotoxic Profiling of Annotated Libraries Using Quantitative High-Throughput Screening (AID 1296008). Also: nearly all actives have a fitted effect of over 60% in size. The conditions noted are these: Five cell lines viability, CellTiter-Glo ATP luminescence, 48-72 h; max response: hits give low values. The procedure, abridged: (§1)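 Cytotoxicity was measured as CellTiter-Glo ATP luminescence, read after 10 min at room temperature. Compound treatment of the cells lasted 48 or 72 hr at 37 degrees Celsius in a qHTS format.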
Background: In ATP-based viability assays light output follows the ATP content of the culture.

In assay [1] the test system is HaCat. The assay is described as above. The conditions noted are these: Five cell lines viability, CellTiter-Glo ATP luminescence, 48-72 h; max response: hits give low values. An outline of the steps:
as §1

Another assay has as its system KB-3-1. The assay is described as above. The following applies: Five cell lines viability, CellTiter-Glo ATP luminescence, 48-72 h; max response: hits give low values. The procedure, abridged: as §1
Assay [2] relates to NIH3T3. The description is as above. The following applies: Five cell lines viability, CellTiter-Glo ATP luminescence, 48-72 h; max response: hits give low values. The procedure, abridged:
as §1

For the next assay, the system named is HEK293T. In words: qHTS assay to identify novel small-molecules to repurpose for Merkel cell carcinoma treatment (AID 1296009). Also: nearly all actives have a fitted effect of over 60% in size. The following applies: MCC and control cell lines, CellTiter-Glo viability, 72 h; at 44.8 µM (top of the series). An outline of the steps:
(§2)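 72 hr, 37 degree celsius; NPC 8-pt / MIPE 11-pt dose response; compound pinned in DMSO; CellTiter-Glo, 10 min RT, luminescence; normalized to no-cell and DMSO controls.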
On the technique in general: Quantitative high-throughput screening tests each substance at several concentrations.

A further assay concerns MCC-13. The description is as above. The conditions noted are these: MCC and control cell lines, CellTiter-Glo viability, 72 h; series mostly up to 46 µM. The procedure, abridged: as §2
A further assay has as its system MCC-26. Described as above. The following applies: MCC and control cell lines, CellTiter-Glo viability, 72 h; series mostly up to 46 µM. The procedure, abridged:
as §2

A further assay has as its system MKL-1. Described as above. The following applies: MCC and control cell lines, CellTiter-Glo viability, 72 h; series mostly up to 46 µM. An outline of the steps: as §2
The subject of another assay is MKL-2. Described as above. The following applies: MCC and control cell lines, CellTiter-Glo viability, 72 h; series mostly up to 46 µM. The procedure, abridged:
as §2

For assay [3], the system named is NIH3T3. The description is as above. The conditions noted are these: MCC and control cell lines, CellTiter-Glo viability, 72 h; at 44.8 µM (top of the series) unless noted. The procedure, abridged:
as §2

Another assay deals with UISO. The assay is described as above. The conditions noted are these: MCC and control cell lines, CellTiter-Glo viability, 72 h; series mostly up to 46 µM. The procedure, abridged: as §2
For the next assay, the system named is WaGa. Described as above. The conditions noted are these: MCC and control cell lines, CellTiter-Glo viability, 72 h; series mostly up to 46 µM. An outline of the steps: as §2
A further assay has as its system C33A. In words: Primary qHTS to identify gynecologic anti-cancer compounds using libraries of approved drugs and bioactive compounds (AID 1345084). Also: nearly all actives have a fitted effect of over 55% in size. The following applies: Gynecologic cancer cell panel viability, ATPlite luminescence, 48 h; series mostly up to 57.5 µM. An outline of the steps: (§3)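 48 h compound exposure at 37 C, 5% CO2; five-point qHTS. ATPlite luminescence readout of cell ATP.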

In a further assay the test system is CAOV3. The description is as above. The following applies: Gynecologic cancer cell panel viability, ATPlite luminescence, 48 h; series mostly up to 57.5 µM. An outline of the steps: as §3
The subject of another assay is CASKI. The description is as above. The conditions noted are these: Gynecologic cancer cell panel viability, ATPlite luminescence, 48 h; series mostly up to 57.5 µM. An outline of the steps:
as §3

The subject of the next assay is Es-2. The description is as above. The conditions noted are these: Gynecologic cancer cell panel viability, ATPlite luminescence, 48 h; series mostly up to 57.5 µM. An outline of the steps:
as §3

Another assay deals with HeLa. The description is as above. The following applies: Gynecologic cancer cell panel viability, ATPlite luminescence, 48 h; series mostly up to 57.5 µM. An outline of the steps:
as §3

For another assay, the system named is CRL-7250. Description: Cytotoxic Profiling of Annotated Libraries Using Quantitative High-Throughput Screening (AID 1296008). Also: nearly all actives have a fitted effect of over 60% in size. The following applies: Five cell lines viability, CellTiter-Glo ATP luminescence, 48-72 h; max response: hits give low values. The procedure, abridged: as §1
Assay [4] deals with HACAT. In words: qHTS assay to identify novel small-molecules to repurpose for Merkel cell carcinoma treatment (AID 1296009). Also: nearly all actives have a fitted effect of over 60% in size. The following applies: MCC and control cell lines, CellTiter-Glo viability, 72 h; at 44.8 µM (top of the series) unless noted. The procedure, abridged:
as §2

Molecules are shown by their SMILES. Several values for one entry are separate records, joined by “and”; a condition that tells them apart may be missing. Equal values may be shown once. Records with an inconclusive call do not appear. A number with no mark means an inactive call. Activity calls are given as the source filed them. Calls follow the shape of the dose curve; as a rule, active = well fitted curve in the direction sought with a large enough effect; inconclusive = small, poorly fitted or top-dose-only effect, or another doubt; inactive = no such curve, though single readings can be large; an effect the other way counts as inactive or inconclusive.
% is scaled to controls: 0 for no effect and ±100 for the full control effect; potency is read from the fitted curve at half-maximal effect.

Take `C[N+]1(CCC(C(N)=O)(c2ccccc2)c2ccccc2)CCCCC1`: the outcome with HEK293, with NIH3T3 [2], with HEK293T and with NIH3T3 [3] was inactive. The max response in the assay with HaCat [1] was -10.3%; in the assay on KB-3-1, 6.68%. Further, the Potency entry with MCC-13, in the assay with MCC-26, with MKL-1, in the assay on MKL-2, in the assay with UISO and with WaGa was “inactive” in each case. In addition, the Potency result with C33A, in the assay with CAOV3, with CASKI, in the assay with Es-2 and in the assay with HeLa was “inactive” throughout.

In the case of `Cc1nnc2n1-c1sc(CCc3ccc(CC(C)C)cc3)cc1C(c1ccccc1Cl)=NC2C` (stereo unspecified), the Potency with HEK293 was 7.5 µM (active); in the assay with MKL-2, 11.9 µM (active); with UISO it was 16.8 µM (active). Also, the Potency entry with MCC-26 and in the assay with CASKI was “inactive” each time.

Regarding `COc1ccc2c3c1O[C@H]1[C@@H](O)C=C[C@H]4[C@@H](C2)N(C)CC[C@@]341`, the Potency in the assay on HEK293 is 33.7 µM (active); in the assay with MCC-13, 23.8 µM (active); with MKL-1, 10.7 µM (active); with MKL-2, 2.12 µM (active); with UISO, 15 µM (active); with WaGa it was 5.34 µM (active). In the assay with CASKI, the Potency is 31.6 µM (active). The max response in the assay with KB-3-1 was -15%.

`CC[C@H]1C[C@H]2[C@@H]3CCC4=CC(=O)CC[C@@H]4[C@H]3CC[C@]2(C)[C@H]1O`: the max response in the assay with CRL-7250 was -11.6%; in the assay with HaCat [1] it was 2.56%; in the assay with NIH3T3 [2], -0.575%. Besides, the result with KB-3-1 was inactive. The Potency result with MCC-13, in the assay on MCC-26, in the assay on MKL-1, in the assay with UISO, in the assay with WaGa and in the assay with CASKI was “inactive” each time. In addition, the Potency entry in the assay on Es-2 is “inactive”.

Consider `CC(=O)OC1(c2ccccc2)CCN(CCc2ccccc2)CC1`, for which the values for the max response in the assay with HaCat [1], in the assay with KB-3-1 and in the assay on NIH3T3 [2] were -10.1%, -24% and -21.5%, respectively. Moreover, the Potency entry in the assay with MKL-1, with C33A, in the assay on Es-2 and in the assay on HeLa was “inactive” throughout. Further, the Potency in the assay on UISO is 24.8 µM (active).

With `CC[C@H]1C[C@@H]2C[C@H]3c4[nH]c5ccc(OC)cc5c4CCN(C2)[C@@H]13`, the max response with CRL-7250 was 1.28%; with HaCat [1] it was -4.77%; with KB-3-1, -8.79%; in the assay with NIH3T3 [2], -11.9%. Moreover, the Potency entry in the assay on MCC-13, in the assay on MCC-26, in the assay with C33A, in the assay on CAOV3, with CASKI and with Es-2 was “inactive” each time. Further, the Potency entry with HeLa was “inactive”. Moreover, the Potency in the assay on WaGa was 42.4 µM (active).

Turning to `Oc1ccc([C@H]2CNCc3c2ccc(O)c3O)cc1O`, the compound was classed as inactive with HaCat [1] and in the assay with HACAT [4]. In addition, the max response in the assay on KB-3-1 is -14.2%; in the assay on NIH3T3 [2], -2.59%. Also, the Potency entry in the assay on MCC-13, with MCC-26, with UISO, in the assay with C33A, with CASKI and in the assay on Es-2 was “inactive” in each case. Further, in the assay with HeLa, the Potency result is “inactive”. In the assay on MKL-2, the Potency was 13.3 µM (active).

In the case of `CC(Cc1ccccc1)NCc1ccccc1Cl` (stereo unspecified), the max response in the assay with CRL-7250 is -20.3%; with HaCat [1] it was -41.8%; with KB-3-1, -8.17%; in the assay on NIH3T3 [2], -14.1%. The Potency result in the assay with MCC-13, with MCC-26, in the assay on MKL-1, in the assay on MKL-2, with UISO and in the assay with WaGa was “inactive” each time. The Potency result in the assay with C33A, with CAOV3, with CASKI, with Es-2 and in the assay with HeLa was “inactive” in each case.

As to `NC1(c2ccccc2)CCCCC1`, the Potency in the assay on HEK293 was 38.2 µM (active). Also, the max response in the assay on HaCat [1] was 1.23%; with KB-3-1 it was 1.89%; in the assay on NIH3T3 [2] it was -27.2%. In addition, the Potency entry in the assay with MCC-13, in the assay with MCC-26, in the assay on MKL-1, with UISO, in the assay with CASKI and in the assay with Es-2 was “inactive” each time.

Turning to `N#Cc1nn(-c2c(Cl)cc(C(F)(F)F)cc2Cl)c(N)c1S(=O)C(F)(F)F` (stereo unspecified), the max response is -17% in the assay with CRL-7250, -11.3% with HaCat [1] and -1.94% in the assay on KB-3-1. Also, the Potency result with MCC-13, in the assay with MCC-26, in the assay on C33A, in the assay with CASKI, with Es-2 and with HeLa was “inactive” each time. The Potency with MKL-2 was 23.7 µM (active).

In the case of `COc1cc(CC(C)N)c(OC)cc1Br` (stereo unspecified), the Potency is 14.2 µM (active) in the assay with HEK293, 3.18 µM (active) with MKL-2, 50.4 µM (active) in the assay on WaGa and 25.1 µM (active) in the assay with HeLa. In addition, the max response in the assay on HaCat [1] was -6.81%; in the assay on KB-3-1, -7.67% and -13.5%. Besides, in the assay on Es-2, the Potency entry is “inactive”.

In the case of `C=CC[C@]1(O)CC[C@H]2[C@@H]3CCC4=CC(=O)CCC4=C3C=C[C@@]21C`, in the assay with HEK293, the Potency was 11.9 µM (active). Further, the max response is 1.64% in the assay with HaCat [1] and -5.35% with KB-3-1. Moreover, the Potency entry in the assay on MCC-13, with MCC-26, with MKL-1, with UISO, in the assay on CAOV3 and with CASKI was “inactive” in each case. For the same compound, the Potency entry in the assay with Es-2 and in the assay on HeLa was “inactive” in each case.
